SRC3 TRFRET art: TR-FRET detection interference compounds, artefact control for PPARgamma SRC-3 recruitment agonists, biochemical, TR-FRET ratio; TR-FRET artefact counter-screen, PPARgamma/SRC-3 format; hits give high values; TR-FRET ratio at 8 µM; 99,000 tested, 0.39% active; AID 1048, 2008
PPARg SRC1 recr: PPARgamma agonists recruiting SRC-1 coactivator, primary screen, biochemical. activation, % at 8 µM. 200,000 tested, 0.41% active. PPARgamma-SRC-1 coactivator recruitment biochemical assay. AID 631, 2007; in the data active = activation above about 19%;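 also: 0% = DMSO and 100% = reference agonist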
Target sequence (P37231 whole entry, looked up): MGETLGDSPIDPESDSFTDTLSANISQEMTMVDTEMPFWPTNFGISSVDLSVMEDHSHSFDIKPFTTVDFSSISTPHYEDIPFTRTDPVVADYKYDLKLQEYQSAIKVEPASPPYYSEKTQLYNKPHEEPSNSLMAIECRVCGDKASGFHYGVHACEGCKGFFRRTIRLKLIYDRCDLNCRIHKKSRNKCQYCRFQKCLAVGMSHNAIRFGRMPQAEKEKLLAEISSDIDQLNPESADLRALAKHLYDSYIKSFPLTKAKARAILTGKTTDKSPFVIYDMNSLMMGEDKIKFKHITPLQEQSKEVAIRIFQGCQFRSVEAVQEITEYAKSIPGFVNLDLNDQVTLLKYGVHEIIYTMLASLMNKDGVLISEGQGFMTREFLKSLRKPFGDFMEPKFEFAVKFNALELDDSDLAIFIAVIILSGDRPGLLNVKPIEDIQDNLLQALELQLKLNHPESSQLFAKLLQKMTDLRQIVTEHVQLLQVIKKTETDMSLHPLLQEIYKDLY
PPARg SRC2 recr: agonists of PPARg-SRC-2 recruitment, primary screen, biochemical, HTS; 200,000 tested, 0.34% active; activation, % at 8 µM; PPARgamma LBD-SRC-2 recruitment; Peroxisome proliferator-activated receptor gamma (Homo sapiens), P37231; in the data active = activation above about 22%;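 also: 0% = vehicle and 100% = reference agonist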
PPARg SRC-3 ag: PPARgamma agonists recruiting SRC-3 coactivator, primary screen, biochemical | biochemical PPARgamma/SRC-3 coactivator recruitment assay | activation, % at 8 µM | 200,000 tested, 0.26% active | AID 731, 2007; in the data active = activation above about 23%;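 also: 0% = DMSO and 100% = reference agonist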
TR-FRET SRC-2 ct: TR-FRET signal artefacts, primary screen, artefact control for PPARgamma SRC-2 agonist project, biochemical | TR-FRET artefact counter-screen; hits give high values | TR-FRET ratio at 8 µM | 200,000 tested, 0.4% active | AID 1049, 2008
SRC1 TRFRET art: TR-FRET detection interference compounds, primary screen, artefact control for PPARgamma SRC-1 recruitment agonists, biochemical, TR-FRET emission ratio; TR-FRET ratio at 8 µM; 99,000 tested, 0.34% active; TR-FRET detection artefact counter-screen; hits give high values; in the data active = TR-FRET ratio above about 2300
PPARg SRC2 conf: agonists of PPARgamma SRC-2 coactivator recruitment, confirmation, biochemical, HTS; AID 1297, 2008; activation, % at 8 µM; shares compounds with PPARg SRC-3 ag; 790 tested, 52% active; biochemical SRC-2 recruitment by PPARgamma; in the data active = activation above about 22%;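 also: 0% = vehicle alone and 100% = reference agonist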
PPARg SRC1 conf: PPARgamma agonists recruiting SRC-1 coactivator, confirmation, biochemical; PPARgamma–SRC-1 coactivator recruitment biochemical assay; activation, % at 8 µM; shares compounds with PPARg SRC-3 ag; 790 tested, 43% active; in the data active = activation above about 20%;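 also: 0% = vehicle wells and 100% = reference agonist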
PPARg SRC3 conf: PPARgamma-driven SRC-3 coactivator recruitment agonists, confirmation, biochemical. shares compounds with PPARg SRC-3 ag. biochemical PPARgamma-SRC-3 coactivator recruitment, agonist mode. activation, % at 8 µM. 790 tested, 29% active. AID 1301, 2008; in the data active = activation above about 24%;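 also: 0% = vehicle wells and 100% = reference agonist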
* marks the source's active call; other numbers are inactive results. This is a sample that favours compounds with a hit; in the whole collection about 0.9% have one here. Rule as the data show it, unless noted: active = TR-FRET ratio above about 2000; inactive = the rest.

How did CCOc1ccccc1N1CCN(c2nc(N)c(C#N)c(CC#N)c2C#N)CC1 do in these assays?
PPARg SRC1 recr: 8; PPARg SRC2 recr: 16; PPARg SRC-3 ag: 29*; TR-FRET SRC-2 ct: 1666; PPARg SRC2 conf: 3; PPARg SRC1 conf: 1; PPARg SRC3 conf: 2

Results for COc1ccc([N+](=O)[O-])cc1NC(=O)c1ccc(Br)s1 ?
SRC3 TRFRET art: 2129*; PPARg SRC1 recr: 22*; PPARg SRC2 recr: 17; PPARg SRC-3 ag: 13; TR-FRET SRC-2 ct: 2056*; SRC1 TRFRET art: 2669*; PPARg SRC2 conf: 20; PPARg SRC1 conf: 13; PPARg SRC3 conf: 6

How did Cc1ccc(OCC(=O)N(Cc2ccc(N(C)C)cc2)C2CCS(=O)(=O)C2)cc1 (stereo not given) do in these assays?
PPARg SRC1 recr: 21*; PPARg SRC2 recr: 10; PPARg SRC-3 ag: 15; TR-FRET SRC-2 ct: 1604; PPARg SRC2 conf: -1; PPARg SRC1 conf: 2; PPARg SRC3 conf: 1

Results for COc1ccc2nc(SCC(=O)Nc3ccc(S(=O)(=O)N4CCCC4)cc3)c(C#N)cc2c1 ?
PPARg SRC1 recr: 86*; PPARg SRC2 recr: 78*; PPARg SRC-3 ag: 83*; TR-FRET SRC-2 ct: 4855*; PPARg SRC2 conf: 79*; PPARg SRC1 conf: 62*; PPARg SRC3 conf: 48*

How did Cc1occc1C(=O)N/N=C/C=C\c1ccccc1[N+](=O)[O-] do in these assays?
SRC3 TRFRET art: 1550; PPARg SRC1 recr: 10; PPARg SRC2 recr: 5; PPARg SRC-3 ag: 6; TR-FRET SRC-2 ct: 1654; SRC1 TRFRET art: 1846

What do the screens show for `O=c1[nH][nH]c(=O)n1-c1ccccc1`?
SRC3 TRFRET art: 1588; PPARg SRC1 recr: 6; PPARg SRC2 recr: -3; PPARg SRC-3 ag: 6; TR-FRET SRC-2 ct: 1754; SRC1 TRFRET art: 1746

Results for O=C(COC(=O)c1cc(-c2ccc(Cl)s2)nc2ccccc12)NCc1ccco1 ?
PPARg SRC1 recr: 13; PPARg SRC2 recr: 19; PPARg SRC-3 ag: 18; TR-FRET SRC-2 ct: 1744

How did Cc1ccc(S(=O)(=O)N2CCC(NC(=O)c3cccc(C)c3)CC2)cc1 do in these assays?
SRC3 TRFRET art: 1456; PPARg SRC1 recr: 1; PPARg SRC2 recr: -1; PPARg SRC-3 ag: 1; TR-FRET SRC-2 ct: 1528; SRC1 TRFRET art: 1648

How did Cc1ccc(C)c(N2CCN(C(=O)c3ccc(Cn4c(=S)[nH]c5ccc(N6CCOCC6)cc5c4=O)cc3)CC2)c1 do in these assays?
SRC3 TRFRET art: 3971*; PPARg SRC1 recr: 26*; PPARg SRC2 recr: 17; PPARg SRC-3 ag: 28*; TR-FRET SRC-2 ct: 3479*; SRC1 TRFRET art: 4039*; PPARg SRC2 conf: 7; PPARg SRC1 conf: 3; PPARg SRC3 conf: 6

Results for Cc1cc(-c2cccc(Br)c2)c(C#N)c(N)n1 ?
SRC3 TRFRET art: 2035; PPARg SRC1 recr: 22*; PPARg SRC2 recr: 25*; PPARg SRC-3 ag: 13; TR-FRET SRC-2 ct: 1927; SRC1 TRFRET art: 2711*; PPARg SRC2 conf: 6; PPARg SRC1 conf: 8; PPARg SRC3 conf: 5

How did CCc1c(C(=O)N/N=C/c2ccc(C)o2)csc1C do in these assays?
PPARg SRC1 recr: -2; PPARg SRC2 recr: -3; PPARg SRC-3 ag: 8; TR-FRET SRC-2 ct: 1316

What do the screens show for `CC(C)NC(=O)Cn1cc(C(=O)COc2ccccc2)c2ccccc21`?
SRC3 TRFRET art: 1650; PPARg SRC1 recr: -1; PPARg SRC2 recr: 10; PPARg SRC-3 ag: -2; TR-FRET SRC-2 ct: 1470; SRC1 TRFRET art: 1843

How did CC(c1nnc(SCC(=O)Nc2cccnc2Cl)n1Cc1ccccc1)N(C)C (stereo not given) do in these assays?
SRC3 TRFRET art: 1660; PPARg SRC1 recr: 2; PPARg SRC2 recr: 10; PPARg SRC-3 ag: 0; TR-FRET SRC-2 ct: 1878; SRC1 TRFRET art: 1993

What do the screens show for `COc1ccccc1C1C(C(=O)c2cc3ccccc3o2)=C(O)C(=O)N1CCN(C)C` (stereo not given)?
PPARg SRC1 recr: 20*; PPARg SRC2 recr: 17; PPARg SRC-3 ag: 25; TR-FRET SRC-2 ct: 1988*; PPARg SRC2 conf: 14; PPARg SRC1 conf: 13; PPARg SRC3 conf: 9

How did COc1ccc(-c2[nH]ncc2CN(CCO)Cc2cccs2)c(F)c1 do in these assays?
SRC3 TRFRET art: 1441; PPARg SRC1 recr: 14; PPARg SRC2 recr: 1; PPARg SRC-3 ag: 1; TR-FRET SRC-2 ct: 1646; SRC1 TRFRET art: 1811

Results for Cc1ccc(NC(=O)CSc2nc3ccccc3c3nc(CCc4c(C)n[nH]c4C)nn23)cc1F ?
PPARg SRC1 recr: 25*; PPARg SRC2 recr: 6; PPARg SRC-3 ag: 22; TR-FRET SRC-2 ct: 1631; PPARg SRC2 conf: 2; PPARg SRC1 conf: -1; PPARg SRC3 conf: 2

How did O=C(CSc1c2c(nc3ccccc13)CCCC2)NCc1ccco1 do in these assays?
SRC3 TRFRET art: 1591; PPARg SRC1 recr: 21*; PPARg SRC2 recr: 13; PPARg SRC-3 ag: 12; TR-FRET SRC-2 ct: 1765; SRC1 TRFRET art: 2158; PPARg SRC2 conf: 6; PPARg SRC1 conf: 3; PPARg SRC3 conf: 4

How did S=c1[nH]cnc2sc(-c3ccccc3)cc12 do in these assays?
SRC3 TRFRET art: 2631*; PPARg SRC1 recr: 46*; PPARg SRC2 recr: 52*; PPARg SRC-3 ag: 30*; TR-FRET SRC-2 ct: 2602*; SRC1 TRFRET art: 3261*; PPARg SRC2 conf: 33*; PPARg SRC1 conf: 22*; PPARg SRC3 conf: 21

Results for COc1ccc(-c2nnc(Nc3ccc(S(=O)(=O)Nc4nccs4)cc3)c3ccccc23)cc1 ?
SRC3 TRFRET art: 1895; PPARg SRC1 recr: 55*; PPARg SRC2 recr: 18; PPARg SRC-3 ag: 47*; TR-FRET SRC-2 ct: 1729; SRC1 TRFRET art: 2204; PPARg SRC2 conf: 35*; PPARg SRC1 conf: 25*; PPARg SRC3 conf: 24*

Results for COc1ccc(CS(=O)c2nc(C)cc(C)c2S(C)(=O)=O)cc1 (stereo not given) ?
SRC3 TRFRET art: 1731; PPARg SRC1 recr: 6; PPARg SRC2 recr: 1; PPARg SRC-3 ag: 5; TR-FRET SRC-2 ct: 1743; SRC1 TRFRET art: 1767

How did CCn1c(=O)cc(SCC(=O)Nc2ccc(C)cn2)c2ccccc21 do in these assays?
SRC3 TRFRET art: 3211*; PPARg SRC1 recr: 38*; PPARg SRC2 recr: 32*; PPARg SRC-3 ag: 25*; TR-FRET SRC-2 ct: 2341*; SRC1 TRFRET art: 2927*; PPARg SRC2 conf: 28*; PPARg SRC1 conf: 17; PPARg SRC3 conf: 19

Results for O=c1c2ccccc2nc2n1CCCCN2 ?
PPARg SRC1 recr: 5; PPARg SRC2 recr: -1; PPARg SRC-3 ag: 9; TR-FRET SRC-2 ct: 1645

Screening data (PubChem)
